Compounds without any hit were thinned out: in the full panel of roughly 83,000, 20% have a hit.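 Growth was measured after 48 h exposure to one concentration of compound in 96-well plates. Values under 10 count as active.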 A number with no mark means an inactive call. Active and inactive are the calls of the source.
Legend:
Assay in all cases: NCI-60 one-dose screen, 48 h (100 = growth as untreated, 0 = no growth, -100 = all killed)
Conditions in all cases: 10 µM unless noted
[1] = tested on: NCI-H23 lung
[2] = tested on: NCI-H226 lung
[3] = tested on: NCI-H322M lung
[4] = tested on: HOP-62 NSCLC
[5] = tested on: NCI-H460 lung
[6] = tested on: HOP-92 NSCLC
[7] = tested on: NCI-H522 lung
[8] = tested on: A549/ATCC NSCLC
[9] = tested on: 786-0 renal
[10] = tested on: COLO 205 colon

Compound	growth [1]	growth [2]	growth [3]	growth [4]	growth [5]	growth [6]	growth [7]	growth [8]	growth [9]	growth [10]
N#Cc1c(N)n(C2OC(CO)C(O)C2O)c2ncnc(N)c12 (stereo not given)	-8.8% (active)	12.1%	-27.6% (active)	-12.7% (active)	0.304% (active)	-21.3% (active)	-56.1% (active)	1.3% (active)	-7.63% (active)	-32.8% (active)
Cc1cc(NC(=O)c2ccc(N)cc2)ccc1N=Nc1ccc2cc(S(=O)(=O)O)cc(S(=O)(=O)O)c2c1	103%	105%	125%	106%	117%	60.8%	129%	92.1%	112%	109%
Clc1ccc(Nc2ncnc3c2sc2ncccc23)cc1	3.68% (active)	31.5%	45.9%	15.7%	10.3%	50.4%	31.5%	27.9%	13.6%	30.2%
Cc1ccc(Nc2nc(NCCO)c3ccccc3n2)cc1C	15.8%	1.03% (active)	55.5%	20.3%	-2.08% (active)	89.7%	-21% (active)	13.6%	29%	-65.7% (active)
Cc1ccc(-c2nc3ccccc3c(=O)n2/N=C/c2cccc3ccccc23)cc1	77.6%	79.2%	54.7%	83.1%	69.1%	74.2%	53.4%	80.1%	87.3%	73.8%
[Ag].[Ag].[NH-]S(=O)(=O)c1ccc(N=Nc2cc(N=Nc3ccc(S([NH-])(=O)=O)cc3)c3c(NC(=O)C(Cl)Cl)cccc3c2OC(=O)C(Cl)Cl)cc1.[c-]1nccs1.[c-]1nccs1	93.8%	90.8%	97.2%	78.9%	56.7%	60.7%	-86.4% (active)	83.5%	106%	6.93% (active)
Cc1cc(N=Nc2ccc(-c3ccc(N=Nc4ccc(O)c(C(=O)O)c4)cc3)cc2)c(N)c(N=Nc2ccc(C(=O)O)cc2)c1N	93.4%	92.4%	99.9%	99.7%	117%	71.8%	85.2%	102%	84.4%	108%
COc1ccc(C(=O)C(CN(C)C)c2ccccc2)cc1 (stereo not given)	13.2%	71.5%	96%	83.6%	47.7%	-4.35% (active)	-73.9% (active)	72.6%	-36.2% (active)	22.8%
CCN(CC)CCCC(C)Nc1cnc(C(=O)Nc2cccc3ccc(OC)nc23)cn1 (stereo not given)	96.1%	61.4%	75.5%	94.2%	1.05% (active)	49.5%	5.07% (active)	81.2%	73.4%	71.4%
COc1c(B(O)O)cccc1-c1nc2c(F)cc3n[nH]c(C)c3c2c2c1CCCC2	17.5%	-0.685% (active)	27.6%	22%	11.7%	24.7%	9.41% (active)	9.82% (active)	19.8%	15.6%
COc1ccc(Nc2ncnc3c2sc2nc(C)cc(C)c23)cc1	111%	103%	102%	107%	97.9%	130%	99.9%	96%	93.9%	111%
COc1ccc2c(c1)CCCC21C(=O)Nc2c(Cl)cccc21 (stereo not given)	86%	85.9%	88.1%	55.7%	94.4%	72.3%	27.7%	68.7%	78.9%	80.6%
COc1ccc(C2CC(c3cccc(Nc4ccnc5cc(Cl)ccc45)c3)=NN2c2ccc(Cl)cc2)cc1 (stereo not given)	84.4%	83.6%	72.4%	88.7%	47.6%	68.5%	90.4%	70.6%	74.4%	73.9%
COc1ccc(C2=CC(c3ccc(OC)cc3Br)N3C=CSC3=N2)cc1 (stereo not given)	96.9%	66.6%	72.8%	75.6%	90.6%	77.4%	67.9%	41.8%	83.7%	80.3%
Oc1ccc(Nc2ncnc3c2sc2ncccc23)cc1	11.2%	42.6%	47%	9.02% (active)	9.18% (active)	28.5%	33.6%	26.9%	12.5%	36%
Oc1ccc(Cl)cc1-c1cc(-c2ccccc2Cl)[nH]n1	47.8%	81.8%	65.1%	63.3%	37.1%	20.6%	27.4%	53.1%	84.7%	104%
Cc1cc(C)c(C#N)c(SCC(=O)c2sc3c(C#N)c(C)cc(C)[n+]3c2[O-])n1	39.4%	46.3%	29%	17%	6.25% (active)	51.8%	-31.1% (active)	19.9%	30.6%	5.03% (active)
CCOC(=O)c1ccccc1SC(C[N+](=O)[O-])c1ccccc1 (stereo not given)	99.1%	86.2%	116%	118%	107%	90.5%	88.8%	78.7%	98.7%	102%
Brc1cccc(-n2ncc3c(Nc4ccc(-c5nnc(-c6ccccc6)o5)cc4)ncnc32)c1	94.5%	90.2%	104%	89.6%	109%	104%	98.3%	109%	104%	107%
CC(CN1CCN(CCOCCO)CC1)CN1c2ccccc2Sc2ccc(Cl)cc21 (stereo not given)	72.7%	83.5%	88.2%	107%	50.2%	-3.33% (active)	33.3%	75.1%	65.5%	-79.9% (active)
COc1ccc(C2C=C(c3ccc(Cl)cc3)N=C3SC=CN32)cc1 (stereo not given)	101%	112%	133%	108%	103%	86.4%	113%	104%	97.8%	109%
O=[N+]([O-])c1cccc([I+]c2ccccc2)c1	49.8%	59%	76.6%	-26.8% (active)	18.2%	93.6%	50.3%	47.7%	70.8%	40.1%
CCCCCCCCCCCCCC(=S)NCCCC[C@H](NC(=O)OCc1ccccc1)C(=O)Nc1ccccc1	37.2%	60.8%	95.2%	58.4%	45.5%	19.8%	27.6%	49.3%	48.8%	55.6%
COc1ccc(/C(=C\c2cc(OC)c(OC)c(OC)c2)C(=O)N2CCN(c3ccccc3)CC2)cc1O	99.2%	98.8%	100%	99%	106%	85.9%	84.4%	90%	103%	111%
CC1=C(C(=O)Nc2ccc(F)cc2)C(c2ccc(Cl)cc2)C2=C(CC(C)(C)CC2=O)N1 (stereo not given)	86%	84.1%	102%	97.2%	96.4%	62%	82.4%	78.3%	88.3%	97%
CCSc1ccc([C@@H]2[C@@H](N)C(=O)N2c2cc(OC)c(OC)c(OC)c2)cc1	35.9%	59.4%	45.7%	41.8%	12.2%	113%	18.7%	30.5%	31.7%	-5.46% (active)
c1ccc2c(Cc3csc4ccccc34)csc2c1	84.7%	95.1%	87.2%	83.2%	104%	77.7%	65.3%	83%	93.8%	83.3%

Reference: PubChem BioAssay (NCI)
